Bioassay records from PubChem BioAssay.
Pf growth 96h: inhibits malaria parasite growth, 96 h. P. falciparum luciferase reporter growth, 96 h. Potency, µM (titrated, usually from 28.7 µM), for the others: at the top dose activity change, negative = inhibition, hits mostly inhibitors. AID 504834. 6.9% of 320,000 active; note: % is set by controls: 0 for no effect and ±100 for the full control effect
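Delayed-death screen, second-generation endpoint: infected erythrocytes, 2% hematocrit, 0.05% parasitemia final; 96 hours at 37 C, 5% CO2; luciferase detection reagent; luminescence decrease equals reduced growth.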
AmpC inh detg: blocks E. coli AmpC beta-lactamase in detergent assay; P00811; AmpC hydrolysis of nitrocefin, absorbance 480 nm, 0.01% Triton; Potency, µM (titrated, usually from 114 µM), without a hit: at the highest dose activity change, negative = inhibition, most hits filed as inhibitors; 0.041% of 370,000 active; AID 485294;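 note: 0% = no-compound wells and -100% = no-enzyme wells; nearly all actives have a fitted effect of over 25% in size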
Target sequence (P00811 whole entry, looked up): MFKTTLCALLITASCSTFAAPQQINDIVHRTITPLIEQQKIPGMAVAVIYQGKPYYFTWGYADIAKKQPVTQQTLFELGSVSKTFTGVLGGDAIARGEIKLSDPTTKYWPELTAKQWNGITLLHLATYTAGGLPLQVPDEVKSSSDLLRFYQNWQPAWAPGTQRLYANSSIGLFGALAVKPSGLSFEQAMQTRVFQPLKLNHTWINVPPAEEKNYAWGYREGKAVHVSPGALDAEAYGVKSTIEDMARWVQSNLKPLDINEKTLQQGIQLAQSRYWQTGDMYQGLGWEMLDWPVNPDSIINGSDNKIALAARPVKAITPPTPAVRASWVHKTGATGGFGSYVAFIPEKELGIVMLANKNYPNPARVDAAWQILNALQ
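AmpC (5.3 nM in the dispensed reagent) in 20 mM phosphate pH 7.0 with 0.01% (detergent screen) or 0.0001% Triton X-100 was preincubated with compounds for 15 min at room temperature. Nitrocefin was then added from an 800 uM solution, and hydrolysis was followed at 480 nm.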
AmpC inh no detg: AmpC beta-lactamase inhibition without detergent. Potency, µM (top dose mostly 57.1 µM), without a hit: top-dose activity change, negative = inhibition, most hits filed as inhibitors. 0.52% of 330,000 active. AmpC nitrocefin hydrolysis, absorbance 480 nm, 0.0001% Triton. AID 485341;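 note: plate controls were no compound for no effect and no enzyme for full effect; nearly all actives have a fitted effect of over 20% in size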
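20 mM phosphate pH 7.0 + 0.01% (detergent screen) or 0.0001% Triton X-100; 5.3 nM AmpC reagent; cpd preinc 15 min RT; nitrocefin (800 uM stock) to start; A480 q20 s × 4 min; Activity was normalised to no-enzyme and no-compound control wells.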
Pf growth 48h: inhibits P. falciparum growth in the first generation, 48 h | Potency, µM (titrated, usually from 28.7 µM), inactives show top-dose activity change, negative = inhibition, actives largely listed as inhibitors | AID 504832 | P. falciparum luciferase growth in erythrocytes, 48 h | 5.9% of 310,000 active; note: % is set by controls: 0 for no effect and ±100 for the full control effect
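In quantitative HTS format, infected erythrocytes bearing luciferase-reporter parasites were treated for a single generation at 37 C. Luminescence after adding detection reagent served as the growth measure.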
Sm TGR inh: inhibitors of Schistosoma mansoni thioredoxin glutathione reductase. 3% of 360,000 active. purified TGR, DTNB reduction, TNB absorbance 405 nm. AID 485364. Potency, µM (highest dose often 114 µM), without a hit: top-dose activity change, negative = inhibition, actives largely listed as inhibitors. Q962Y6; note: % is set by controls: 0 for no effect and ±100 for the full control effect; nearly all actives have a fitted effect of over 60% in size
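TGR 20 nM + NADPH 100 uM (dispensed conc.), cpd preinc 15 min RT; start with NADPH (500 uM addition) then DTNB (15 mM addition). Kinetic TNB absorbance, 405 nm filter. Four-parameter Hill fit across titration.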
SARS PLP yeast: inhibitors of SARS-CoV papain-like protease in yeast. S. cerevisiae expressing SARS-CoV PLpro, growth rescue. Potency, µM (titrated, usually from 32.9 µM), inactives show at the highest dose activity, positive = growth rescue, most hits filed as activators. 0.19% of 330,000 active; calls by dose curve; note: 0% is about no effect; nearly all actives have a fitted effect of over 55% in size
Active calls of the source: *; ? = inconclusive; . = no result shown. An excerpt weighted towards active compounds, which were near 12% of everything screened. Unless noted, calls come from the whole dose curve; as a rule, active = well fitted curve in the direction sought with a large enough effect; inconclusive = small, poorly fitted or top-dose-only effect, or another doubt; inactive = no such curve, though single readings can be large; an effect the other way counts as inactive or inconclusive. Potency is the fitted concentration of half-maximal effect.

SMILES	Pf growth 96h	AmpC inh detg	AmpC inh no detg	Pf growth 48h	Sm TGR inh	SARS PLP yeast
CC1CC(C)CN(CCCNC(=O)c2c(O)nc3ccccn3c2=O)C1 (centres undefined)	?	-2%	-14%	4.1µM*	-1%	4%
CCOC(=O)c1[nH]c(CSc2nnnn2-c2ccccc2C)c(C(=O)OCC)c1C	?	-2%	-30%	10µM*	-2%	-8%
Oc1ccc(/C=N/NC(=S)Nc2cccnc2)c(O)c1O	?	-15%	-48%	?	10µM*	24%
Cc1ccc(NS(=O)(=O)c2ccc(C(=O)N3CCCC(C(F)(F)F)C3)cc2)cc1 (centres undefined)	14%	?	35µM*	?	2%	-1%
CCn1c(SCC(=O)NCc2ccco2)nnc1-c1ccncc1	19%	0%	-16%	24%	-5%	0%
Cc1cc2c(c(=O)n1Cc1cccnc1)C(Cc1ccccc1)C(C#N)=C(N)O2 (centres undefined)	?	6%	-9%	0%	-33%	12%
O=C(NCNC(=O)c1ccccc1)c1ccccc1	-2%	-15%	-16%	.	-7%	-5%
C/C(=C/C(=O)N1CCc2ccccc21)C(=O)O	?	-16%	-10%	-10%	21%	17%
CCOC(=O)C1CCCN(Cc2nc3ccc([N+](=O)[O-])cc3c(=O)n2-c2ccc(OC)cc2OC)C1 (centres undefined)	?	-4%	39%	?	?	-5%
CCN(CC)c1ccc(NC(=O)CN2CCN(CC(=O)Nc3ccc(F)cc3)CC2)cc1	2.6µM*	1%	84%	?	-30%	-2%
O=C(COc1ccccc1F)Nc1ccc(OCc2cc(=O)n3ccccc3n2)cc1	.	8%	.	.	0%	.
COc1cc(CN2CCC(Cc3ccccc3)CC2)cc(OC)c1OC	9.3µM*	?	-2%	?	-14%	15%
Cc1onc(-c2ccccc2)c1C(=O)OCC(=O)Nc1ccc(Cl)cc1	-6%	-7%	-26%	?	-3%	1%
COc1ccc(CNC(=O)C2CCN(S(=O)(=O)c3cccc(-c4noc(C)n4)c3)CC2)cc1	.	4%	.	.	2%	.
CCCn1cc(SCC(=O)NC2CCCC2)c2ccccc21	?	-4%	14%	9.3µM*	-7%	.
Cc1nn(-c2ccccc2)c(C)c1NC(=O)COC(=O)c1ccc(Cl)c(S(N)(=O)=O)c1	3%	0%	24%	3%	-19%	-2%
CCOC(=O)Cn1c(=O)cc(C)c2ccccc21	27%	2%	-3%	0%	.	2%
COc1cc(C(=O)NC(C)c2ccc(S(N)(=O)=O)cc2)ccc1OCC(=O)N1CCOCC1 (centres undefined)	5%	?	-2%	59%	6%	-7%
Cc1snnc1C(=O)NC(=S)Nc1ccccc1	6%	-4%	-17%	88%	8.9µM*	0%
CCN(CC(=O)NCc1cccs1)C(=O)COc1ccc(C(C)=O)cc1	39%	4%	-10%	23%	1%	4%
COc1cccc(CN(C)C(=O)CCc2nnc(-c3ccsc3)o2)c1	?	-2%	65%	10µM*	-11%	-2%
COc1cccc2sc(N(CCCN(C)C)C(=O)c3ccc(S(=O)(=O)N4CCCc5ccccc54)cc3)nc12	?	-6%	173%	10µM*	3%	-7%
COc1ccc(S(=O)(=O)NCCc2cn3ccsc3n2)cc1	.	3%	.	.	-10%	.
COc1cc(/C=C/C(=O)Nc2ccc(N3CCCCC3)c(S(=O)(=O)Nc3ccccc3Cl)c2)cc(OC)c1OC	4.1µM*	-13%	1%	13µM*	-7%	5%
CCOC(=O)CC(NC(=O)c1ccco1)c1ccc(C)cc1 (centres undefined)	6.6µM*	-11%	-13%	3%	-4%	1%
SMILES	Pf growth 96h	AmpC inh detg	AmpC inh no detg	Pf growth 48h	Sm TGR inh	SARS PLP yeast
COc1cccc(NC(=O)Nc2ccc3c(c2)CCC3)c1	?	-6%	-43%	72%	-5%	-3%
O=C(Nc1ccccc1C(F)(F)F)C(O)(c1ccccc1)C1CCCCC1 (centres undefined)	2%	-2%	-18%	?	4µM*	1%
Cc1ccc(N(Cc2cc3ccc(C)cc3[nH]c2=O)C(=O)c2ccco2)cc1	239%	-10%	-28%	-11%	2.2µM*	1%
Cc1ccccc1OCC(=O)N/N=C/c1ccc2c(c1)OCCO2	2.6µM*	?	-24%	-1%	-23%	-21%
Cc1cccc(CNC(=O)C(C)n2nc(C)c3c(C)n(-c4ccccc4)nc3c2=O)c1 (centres undefined)	10µM*	-6%	-1%	?	-22%	-1%
COc1cc([N+](=O)[O-])cc(/C=C2/SC(=S)N(Cc3ccccc3)C2=O)c1O	9%	7%	-60%	10µM*	-33%	-11%
Cc1n[nH]c(C)c1S(=O)(=O)N1CCc2ccccc2C1	10µM*	-6%	-15%	-19%	-2%	12%
Cc1ccc2[nH]c(=O)c3cc(C(=O)N(CCCOC(C)C)Cc4ccco4)sc3c2c1	5.9µM*	3%	112%	.	-21%	-7%
COc1cc(S(=O)(=O)Nc2cccc3cn[nH]c23)c(OC)cc1C	2.9µM*	6%	-23%	10µM*	-5%	1%
CCc1noc(N)c1C(=O)Nc1ccc(F)c(Cl)c1	63%	-3%	-9%	0%	-29%	-4%
CC(=O)c1cccc(CN2CCCC(C(=O)Nc3ccc(-c4ccco4)cc3)C2)c1 (centres undefined)	-15%	-3%	40%	10µM*	?	-8%
CN(CCCN1CCOCC1)Cc1cn(C)nc1-c1ccccc1F	5.9µM*	-12%	-19%	0%	-24%	0%
COc1cc2c(cc1OC)-c1cc(Nc3ccc(F)cc3)nc(=O)n1CC2	1.2µM*	1%	-34%	2.1µM*	-17%	-2%
Cc1onc(-c2ccccc2)c1C(=O)N1CCCSC1=Nc1ccccc1	?	-1%	13%	2.9µM*	-3%	-11%
Cc1ccc(C(=O)N2c3ccccc3N(Cc3ccccc3)C(=O)C2(C)C)cc1	7.4µM*	2%	-31%	12µM*	34%	-36%
COc1ccc(C2(O)CCN(C(=O)NC3CCCCC3)CC2)cc1	-25%	-11%	-2%	-5%	-7%	-2%
Nc1nc(-c2ccc(S(=O)(=O)N3CCCCC3)cc2)cs1	13µM*	3%	-48%	?	-5%	1%
CC(NC(=O)CN1C(=O)NC2(CCCCCC2)C1=O)c1ccccc1Cl (centres undefined)	-27%	2%	-1%	0%	0%	3%
COc1ccc(C(=O)N/N=C/c2ccc(OC)c(COc3ccccc3)c2)cc1	?	4%	78%	10%	-1%	1%
